PubChem BioAssay (NCATS)
Records with an inconclusive call do not appear. Activity calls are given as the source filed them. Unless noted, calls follow the shape of the dose curve; as a rule, active = well fitted curve in the direction sought with a large enough effect; inconclusive = small, poorly fitted or top-dose-only effect, or another doubt; inactive = no such curve, though single readings can be large; an effect the other way counts as inactive or inconclusive.

Tests used:
[1] = biological target: Atrial natriuretic peptide receptor 2 (Homo sapiens) (UniProt P20594); assay: Natriuretic polypeptide receptor (hNpr2) antagonism - Pilot subtype selectivity assay (AID 1347050; calls by dose curve; also: % is scaled to controls: 0 for no effect and ±100 for the full control effect)
Chain of Atrial natriuretic peptide receptor 2 (Homo sapiens) (P20594 whole entry, looked up): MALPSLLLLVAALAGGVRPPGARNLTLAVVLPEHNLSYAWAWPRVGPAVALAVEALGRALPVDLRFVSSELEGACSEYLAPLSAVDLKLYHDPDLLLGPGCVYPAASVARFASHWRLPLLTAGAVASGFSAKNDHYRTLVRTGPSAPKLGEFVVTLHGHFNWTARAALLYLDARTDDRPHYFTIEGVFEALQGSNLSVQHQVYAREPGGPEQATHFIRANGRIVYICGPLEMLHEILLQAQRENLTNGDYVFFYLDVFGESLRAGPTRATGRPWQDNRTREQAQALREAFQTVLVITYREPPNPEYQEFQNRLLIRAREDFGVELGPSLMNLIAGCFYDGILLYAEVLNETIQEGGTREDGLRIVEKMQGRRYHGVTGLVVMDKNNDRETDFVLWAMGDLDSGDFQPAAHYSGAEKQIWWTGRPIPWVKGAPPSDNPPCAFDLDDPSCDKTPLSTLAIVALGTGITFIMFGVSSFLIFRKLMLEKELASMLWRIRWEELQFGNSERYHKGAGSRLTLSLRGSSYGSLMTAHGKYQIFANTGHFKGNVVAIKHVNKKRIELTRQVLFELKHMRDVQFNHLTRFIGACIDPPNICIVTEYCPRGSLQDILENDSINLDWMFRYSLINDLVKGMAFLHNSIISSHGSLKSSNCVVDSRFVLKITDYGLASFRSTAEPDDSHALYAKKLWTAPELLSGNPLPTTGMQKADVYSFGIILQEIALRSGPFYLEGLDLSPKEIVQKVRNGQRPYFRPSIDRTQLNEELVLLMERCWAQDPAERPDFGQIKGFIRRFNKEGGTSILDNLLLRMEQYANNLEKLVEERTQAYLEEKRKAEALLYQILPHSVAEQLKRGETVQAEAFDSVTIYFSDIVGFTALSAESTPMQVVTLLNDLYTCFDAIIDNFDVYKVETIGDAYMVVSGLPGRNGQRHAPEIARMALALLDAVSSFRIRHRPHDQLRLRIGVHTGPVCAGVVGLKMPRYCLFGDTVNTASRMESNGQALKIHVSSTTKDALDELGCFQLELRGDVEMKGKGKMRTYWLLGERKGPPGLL
How it was run: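 Pilot selectivity screen against hNpr2: HEK293 cGMP-sensor cells are treated with LOPAC1280 compounds, then with hNppC peptide at 1 nM final. The cGMP-driven luminescence change over 20 min at room temperature is the read-out.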

[2] = NS1 protein of Zika virus - qHTS assay to identify small molecule inhibitors in human HEK 293 cells (AID 1347053);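 also: series mostly up to about 46 µM; plate controls were infected untreated cells for no effect and uninfected cells for full effect; nearly all actives have a fitted effect of over 55% in size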
How it was run: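 Inhibition of NS1 expression was scored in HEK 293 cells given compound 1 h ahead of MR766 virus (MOI = 0.5). Following 24 h at 37 C, two anti-NS1 antibodies generated a TR-FRET signal, scaled between uninfected and infected controls.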

[3] = biological target: T1, Tyrosine-protein phosphatase non-receptor type substrate 1 (Homo sapiens) + Leukocyte surface antigen CD47 (Homo sapiens) (UniProt P78324+Q08722); assay: CD47-SIRPalpha protein protein interaction - LANCE assay qHTS validation (AID 1347057; active = well fitted curve in the direction sought with a large enough effect in the signal ratio, with a control signal flat, not every such curve was filed as active; the % refers to the signal ratio; also: series mostly up to about 38 µM; 0% is about no effect)
T1 sequence (P78324 whole entry, looked up): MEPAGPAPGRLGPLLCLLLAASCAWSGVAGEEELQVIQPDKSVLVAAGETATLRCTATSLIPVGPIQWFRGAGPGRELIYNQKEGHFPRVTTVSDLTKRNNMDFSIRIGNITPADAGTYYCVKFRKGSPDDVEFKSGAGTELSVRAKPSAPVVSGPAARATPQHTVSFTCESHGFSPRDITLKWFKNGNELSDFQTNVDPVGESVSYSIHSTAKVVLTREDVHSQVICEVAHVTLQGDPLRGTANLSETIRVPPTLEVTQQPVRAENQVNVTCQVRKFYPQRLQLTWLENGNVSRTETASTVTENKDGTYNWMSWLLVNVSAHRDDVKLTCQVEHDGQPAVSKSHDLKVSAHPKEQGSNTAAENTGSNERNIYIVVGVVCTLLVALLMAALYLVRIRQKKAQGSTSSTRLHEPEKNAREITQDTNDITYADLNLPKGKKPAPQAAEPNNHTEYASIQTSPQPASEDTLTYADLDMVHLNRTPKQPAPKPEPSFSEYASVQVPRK
T1 sequence (Q08722 whole entry, looked up): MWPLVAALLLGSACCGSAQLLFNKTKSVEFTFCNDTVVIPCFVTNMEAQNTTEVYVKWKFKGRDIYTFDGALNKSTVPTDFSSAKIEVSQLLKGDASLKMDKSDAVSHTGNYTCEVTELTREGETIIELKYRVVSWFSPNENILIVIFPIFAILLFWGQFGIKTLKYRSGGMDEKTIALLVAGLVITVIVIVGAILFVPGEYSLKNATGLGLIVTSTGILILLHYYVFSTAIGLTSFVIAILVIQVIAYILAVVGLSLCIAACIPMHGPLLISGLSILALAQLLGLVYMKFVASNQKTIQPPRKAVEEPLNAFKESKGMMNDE
How it was run: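 First, His-tagged CD47 and Eu-labelled anti-His antibody met the compound for 30 min; next, site-specifically biotinylated SIRPalpha was added for 30 min; finally streptavidin-APC was added before reading the TR-FRET ratio.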

[4] = biological target: T1, Tyrosine-protein phosphatase non-receptor type substrate 1 (Homo sapiens) + Leukocyte surface antigen CD47 (Homo sapiens); assay: CD47-SIRPalpha protein protein interaction - HTRF assay qHTS validation (AID 1347058; active = well fitted curve in the direction sought with a large enough effect in the signal ratio, not every such curve was filed as active; the % refers to the signal ratio;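 also: recombinant soluble extracellular CD47 with His tag and biotinylated SIRPalpha domains; series mostly up to about 38 µM; 0% is about no effect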)
How it was run: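 TR-FRET read (Ch1/Ch2 ratio) of soluble extracellular CD47 and Avi-biotinylated SIRPalpha domains in PBS pH 7.4 with 0.05% IGEPAL; 7-point compound titration. Sequential 30 min room-temperature steps; non-biotinylated SIRPalpha as control inhibitor.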

[5] = biological target: T1, Tyrosine-protein phosphatase non-receptor type substrate 1 (Homo sapiens) + Leukocyte surface antigen CD47 (Homo sapiens); assay: CD47-SIRPalpha protein protein interaction - Alpha assay qHTS validation (AID 1347059);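 also: bead proximity luminescence from CD47 binding SIRPalpha after compound preincubation with SIRPalpha; % is scaled to controls: 0 for no effect and ±100 for the full control effect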
How it was run: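 Binding is measured by AlphaScreen proximity: Ni-NTA acceptor beads capture His-CD47, streptavidin donor beads capture biotin-SIRPalpha. Each of three additions (SIRPalpha with compound, CD47, beads) incubates 30 min at room temperature protected from light.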

[6] = biological target: Parathyroid hormone/parathyroid hormone-related peptide receptor (Homo sapiens) (UniProt Q03431); assay: qHTS for PTHR1 Agonists: Optimization Screen against the NCGC LOPAC library (AID 1347079);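 also: GloSensor cAMP luminescence in HEK-293 GP2 cells expressing human PTHR1 with IBMX; 0% is about no effect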
Chain of Parathyroid hormone/parathyroid hormone-related peptide receptor (Homo sapiens) (Q03431 whole entry, looked up): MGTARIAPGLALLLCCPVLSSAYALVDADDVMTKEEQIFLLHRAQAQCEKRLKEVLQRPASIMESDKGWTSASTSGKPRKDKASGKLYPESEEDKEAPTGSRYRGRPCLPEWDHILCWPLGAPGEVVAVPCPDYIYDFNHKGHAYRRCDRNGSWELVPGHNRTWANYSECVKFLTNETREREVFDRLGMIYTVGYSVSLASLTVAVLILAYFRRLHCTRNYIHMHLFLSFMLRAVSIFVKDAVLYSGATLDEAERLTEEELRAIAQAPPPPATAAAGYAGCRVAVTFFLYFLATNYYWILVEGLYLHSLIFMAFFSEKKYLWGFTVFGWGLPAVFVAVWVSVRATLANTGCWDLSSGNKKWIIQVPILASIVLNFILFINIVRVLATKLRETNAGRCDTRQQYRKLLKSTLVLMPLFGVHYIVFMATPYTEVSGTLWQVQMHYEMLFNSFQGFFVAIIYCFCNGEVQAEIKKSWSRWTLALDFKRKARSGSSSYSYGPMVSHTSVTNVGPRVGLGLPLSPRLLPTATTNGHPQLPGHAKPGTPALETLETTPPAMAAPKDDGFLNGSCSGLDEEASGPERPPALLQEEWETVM
How it was run: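 Compounds were tested across a qHTS titration. PTHR1-expressing GP2 cells report cAMP rises via GloSensor luminescence after 1 hr compound exposure at 37C with IBMX present.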

[7] = qHTS of pediatric cancer cell lines to identify multiple opportunities for drug repurposing: Primary screen for TC32 cells (AID 1347089); also: % is scaled to controls: 0 for no effect and ±100 for the full control effect; nearly all actives have a fitted effect of over 60% in size
How it was run: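 A viability screen of TC32 cells was run over 48 h, with primary MIPE doses spanning 0.78 nM–46 µM and NPC doses 0.59 nM–46 µM. ATP luminescence (CellTiter-Glo) served as the read-out.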

[8] = qHTS of pediatric cancer cell lines to identify multiple opportunities for drug repurposing: Primary screen for DAOY cells (AID 1347090);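 also: series mostly up to about 46 µM; plate controls were DMSO for no effect and bortezomib for full effect; nearly all actives have a fitted effect of over 55% in size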
How it was run: (§1)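 Cell viability, CellTiter-Glo luminescence; 500-1,000 cells/well, 8- or 11-point titration, 48 h compound exposure at 37 degrees C, 5% CO2. Controls: DMSO neutral, bortezomib 2.3 µM final as positive.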

[9] = qHTS of pediatric cancer cell lines to identify multiple opportunities for drug repurposing: Primary screen for SJ-GBM2 cells (AID 1347091);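 also: plate controls were DMSO neutral control for no effect and bortezomib for full effect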
How it was run: as §1

[10] = qHTS of pediatric cancer cell lines to identify multiple opportunities for drug repurposing: Primary screen for A673 cells (AID 1347092); also: nearly all actives have a fitted effect of over 45% in size; also: potency is read from the fitted curve at half-maximal effect; as to activity change, negative = cytotoxic: % is scaled to controls: 0 for no effect and ±100 for the full control effect
How it was run: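 Titration-based qHTS on A673 cells: MIPE compounds spanned 11 points (0.78 nM to 46 µM final), NPC compounds 8 points (0.59 nM to 46 µM final). Viability after 48 h was measured by ATP luminescence.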

c1cc(CN2CCCCC2)cc(OCCCNc2nc3ccccc3s2)c1
inactive: Potency [1] | outcome [2] | outcome [3] | outcome [4] | Potency [5] | outcome [6] | Potency [7] | Potency [8]

COc1cc(C(=O)OCCCN2CCCN(CCCOC(=O)c3cc(OC)c(OC)c(OC)c3)CC2)cc(OC)c1OC
inactive: Potency [1] | outcome [2] | outcome [3] | outcome [4] | Potency [5] | outcome [6] | Potency [7] | Potency [8]

CC(=O)[C@@]1(O)CC[C@H]2[C@@H]3CCC4=CC(=O)CC[C@]4(C)[C@H]3CC[C@@]21C
inactive: Potency [1] | outcome [2] | outcome [3] | outcome [4] | Potency [5] | outcome [6] | Potency [7] | Potency [8] | Potency [9] | Potency [10]

CCCCCN(CCCCC)C(=O)C(CCC(=O)O)NC(=O)c1ccc(Cl)c(Cl)c1 (stereo not drawn)
inactive: Potency [1] | outcome [2] | outcome [3] | outcome [4] | Potency [5] | outcome [6] | Potency [7] | Potency [8] | Potency [9] | Potency [10]

CN1C(=O)CC[C@H]1c1cccnc1
inactive: Potency [1] | outcome [2] | outcome [3] | outcome [4] | Potency [5] | outcome [6] | Potency [7] | Potency [8] | Potency [9] | Potency [10]

CC(=O)Nc1nnc(S(N)(=O)=O)s1
inactive: Potency [1] | outcome [2] | outcome [3] | outcome [4] | Potency [5] | outcome [6] | Potency [7] | Potency [8] | Potency [9] | Potency [10]

Cc1ccc(/C(=C\CN2CCCC2)c2ccccn2)cc1
inactive: Potency [1] | outcome [2] | outcome [3] | outcome [4] | Potency [5] | outcome [6] | Potency [7] | Potency [8] | Potency [9] | Potency [10]

FC(F)(F)c1ccccc1-n1ccnc1
inactive: Potency [1] | outcome [2] | outcome [3] | outcome [4] | Potency [5] | outcome [6] | Potency [7] | Potency [8] | Potency [9] | Potency [10]

C(=C\c1ccccc1)/CN1CCN(C(c2ccccc2)c2ccccc2)CC1
inactive: Potency [1] | outcome [2] | outcome [3] | outcome [4] | Potency [5] | outcome [6] | Potency [7]

Nc1c2c(nc3ccccc13)CCCC2O (stereo not drawn)
inactive: Potency [1] | outcome [2] | outcome [3] | outcome [4] | Potency [5] | outcome [6] | Potency [7] | Potency [8] | Potency [9] | Potency [10]

CC(C)[N+](C)(CCOC(=O)C1c2ccccc2Oc2ccccc21)C(C)C
inactive: Potency [1] | outcome [2] | outcome [3] | outcome [4] | Potency [5] | outcome [6] | Potency [7] | Potency [8] | Potency [9] | Potency [10]

Cc1ccc(=O)n(-c2ccccc2)c1
inactive: Potency [1] | outcome [2] | outcome [3] | outcome [4] | Potency [5] | outcome [6] | Potency [7] | Potency [8] | Potency [9] | Potency [10]

CCCCCCCC/C=C\CCCCCCCC(=O)NCc1ccc(O)c(OC)c1
active: Potency [10] 2.66 µM
inactive: Potency [1] | outcome [2] | outcome [3] | outcome [4] | Potency [5] | outcome [6] | Potency [7] | Potency [8]

COc1ccc([C@@H]2Sc3ccccc3N(CCN(C)C)C(=O)[C@@H]2OC(C)=O)cc1
inactive: Potency [1] | outcome [2] | outcome [3] | outcome [4] | Potency [5] | outcome [6] | Potency [7] | Potency [8] | Potency [9] | Potency [10]

CCN(CC)CC(=O)Nc1c(C)cccc1C
inactive: Potency [1] | outcome [2] | outcome [3] | outcome [4] | Potency [5] | outcome [6] | Potency [7] | Potency [8] | Potency [9] | Potency [10]

C[N+](C)(C)CCOC(=O)CCC(=O)OCC[N+](C)(C)C
inactive: Potency [1] | outcome [2] | outcome [3] | outcome [4] | Potency [5] | outcome [6] | Potency [7] | Potency [8] | Potency [9] | Potency [10]

COCCOC(=O)C1=C(C)NC(C)=C(C(=O)OC(C)C)C1c1cccc([N+](=O)[O-])c1 (stereo not drawn)
inactive: Potency [1] | outcome [2] | outcome [3] | Potency [5] | outcome [6] | Potency [7]

c1cnc(N2CCN(Cc3ccc4c(c3)OCO4)CC2)nc1
inactive: Potency [1] | outcome [2] | outcome [3] | outcome [4] | Potency [5] | outcome [6] | Potency [7] | Potency [8] | Potency [9] | Potency [10]

NC/C=C/C(=O)O
inactive: Potency [1] | outcome [2] | outcome [3] | outcome [4] | Potency [5] | outcome [6] | Potency [7] | Potency [8] | Potency [9] | Potency [10]

CC(N=C(NC#N)Nc1ccncc1)C(C)(C)C (stereo not drawn)
inactive: Potency [1] | outcome [2] | outcome [3] | outcome [4] | Potency [5] | outcome [6] | Potency [7] | Potency [8] | Potency [9] | Potency [10]

CCN(CC)CCOCCOC(=O)C1(c2ccccc2)CCCC1
inactive: Potency [1] | outcome [2] | outcome [3] | outcome [4] | Potency [5] | outcome [6] | Potency [7] | Potency [8] | Potency [9] | Potency [10]

Cc1cccc(C)c1NC(=O)C(C)N (stereo not drawn)
inactive: Potency [1] | outcome [2] | outcome [3] | outcome [4] | Potency [5] | outcome [6] | Potency [7] | Potency [8] | Potency [9] | Potency [10]

NC(Cc1ccc(Cl)cc1)C(=O)O (stereo not drawn)
inactive: Potency [1] | outcome [2] | outcome [3] | outcome [4] | Potency [5] | outcome [6] | activity change, negative = cytotoxic [7] 11.6% [at 0.594 µM] | activity change, negative = cytotoxic [8] 15.2% [at 0.597 µM] | activity change, negative = cytotoxic [9] 16.4% [at 0.597 µM] | activity change, negative = cytotoxic [10] 16% [at 0.597 µM]
